Peg3 prom inh = inhibitors of Peg3 promoter; HeLa PEG-Prom luciferase reporter, luminescence, overnight; inhibition, % at 20 µM; 360,000 tested, 1.7% active; AID 588405;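 active means inhibition of at least 50% at 20 µM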
Shn3 inh set2 = reduces Shn3 3'UTR luciferase signal in osteoblasts | inhibition, % at 12.5 µM | Clone20 osteoblast Shn3 3'UTR firefly luciferase, 24 h | 360,000 tested, 0.52% active;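 active means mean inhibition of at least 75% with every replicate also reaching 75%; inconclusive means mean inhibition at least 75% but some replicate below; inactive means mean inhibition below 75%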;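 further: 0% = median of neutral control wells and 100% = pilot-screen positive control compound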
MITF TRPM1 inh = inhibitors of MITF-driven TRPM1 promoter in melanoma cells. SK-MEL-5 TRPM1 promoter luciferase, 24 h. inhibition, % at 12.5 µM. 330,000 tested, 0.83% active. AID 488899;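 active means mean inhibition across replicates of 60% or more, whatever share of single replicates reaches that level; inconclusive means some that reach 60%, reason not given; inactive means mean inhibition across replicates below 60%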
HIF-2a block = inhibitors of HIF-2a; inhibition, % at 18.8 µM; 360,000 tested, 0.72% active; AID 624352; 786-0 RCC cells HIF-2a reporter, luciferase luminescence, overnight;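 active means inhibition of the luminescence signal of 40% or more relative to plate controls, in a single-dose primary screen at 18.75 µM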
LMP1 NFkB inh = Epstein-Barr LMP1 NF-kappaB reporter inhibition; inhibition, % at 12.5 µM; 350,000 tested, 0.69% active; LMP1-induced NF-kappaB luciferase reporter cells, luminescence; AID 504558; in the data active means inhibition above about 41%; inconclusive means no clear call, values can overlap the other calls;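 further: 0% = neutral control wells and 100% = reference inhibitor control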
PAX8 inh HTS = PAX8 transcriptional activity inhibition; RMG-I TPO-luciferase reporter, SteadyGlo, 24 h; inhibition, % at 12.6 µM; 360,000 tested, 1.2% active; AID 652154;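 active means mean replicate inhibition at least 60% with every replicate also reaching 60%; inconclusive means only one of the two criteria is met; inactive means mean below 60% and not all replicates reaching 60%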;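 further: luciferase light reporting Pax8 driven TPO promoter activity; plate controls were median of neutral control wells for no effect and mitoxantrone controls for full effect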
Starred values were filed as active, the others as inactive; i = inactive; ? = inconclusive; . = no result shown. Hits are enriched below; roughly 2.8% of the tested compounds scored in any of these assays.

SMILES	Peg3 prom inh	Shn3 inh set2	MITF TRPM1 inh	HIF-2a block	LMP1 NFkB inh	PAX8 inh HTS
CN1CCN(C(=O)C[C@@H]2C=C[C@H](NC(=O)c3ccc4c(c3)OCO4)[C@@H](CO)O2)CC1	.	.	.	.	.	-3
C[C@@H]1CN([C@H](C)CO)S(=O)(=O)c2ccc(C#C[C@@H](C)O)cc2O[C@H]1CN(C)Cc1cncnc1	.	.	.	.	.	-3
CC1(C(=O)Nc2cnc3ccccc3c2)CCN1C(=O)CCc1ccccc1 (stereo not given)	0	14	.	-11	.	20
C=CC[N+](C)(C)C/C(Cl)=C(\Cl)c1ccccc1	4	22	1	15	49*	.
CC1(C(=O)Nc2cnc3ccccc3c2)CCN1CCc1ccccc1 (stereo not given)	51*	16	.	0	.	23
C[C@@H]1CCCCO[C@@H](CN(C)Cc2ccc3c(c2)OCO3)[C@H](C)CN([C@@H](C)CO)C(=O)c2cc(NC(=O)Cc3ccccc3)ccc2O1	.	.	.	.	.	16
COc1ccc(/C=N/NC(=O)c2nc(-c3ccccc3)n(-c3ccccc3)n2)c(O)c1	31	91*	57	1	19	43
O=c1oc2ccccc2cc1-c1nc2ccccc2o1	-182	-72	-45	-165	-26	.
O=C1C=C(N2CCOCC2)c2ccccc2C1=O	101*	97*	85*	37	12	74*
COCCNc1nc2cc(-c3cccc(C(F)(F)F)c3)sc2c(=O)n1C	4	11	.	-8	.	12
Cc1ccc(C2=NOC(=O)/C2=C\c2ccc(C)o2)cc1	36	-30	26	42*	1	-3
COC(=O)c1c(NC(=O)Cc2ccccc2)sc2c1CCN(C(C)C)C2	0	-3	.	-31	-3	-8
CCn1c(=N)n(CC(=O)c2cccc([N+](=O)[O-])c2)c2ccccc21	-236	-61	-50	-276	-20	-9
C[C@@H]1CN([C@H](C)CO)C(=O)Cc2cc(NC(=O)Cc3cn(C)c4ccccc34)ccc2O[C@H]1CN(C)C(=O)NC1CCCCC1	.	.	.	.	.	12
Cn1c(=O)[nH]c(=O)c2c1nc(N1CCNCC1)n2Cc1ccccc1	28	-11	3	19	11	-20
N#C/C(=C/c1ccc(N2CCCCC2)o1)c1cccc(F)c1	-298	60	-103	-339	-96	.
CS(=O)(=O)N1[C@@H](CO)[C@@H](c2ccccc2)C12CN(C(=O)C1CC1)C2	.	.	.	.	.	-3
C[C@H]1CN([C@@H](C)CO)C(=O)Cc2cc(NS(=O)(=O)c3ccccc3)ccc2O[C@H]1CN(C)C	.	.	.	.	.	-1
C[C@@H]1CN([C@H](C)CO)C(=O)Cc2cc(NC(=O)c3ccncc3)ccc2O[C@H]1CN(C)Cc1ccc2c(c1)OCO2	.	.	.	.	.	-11
Cc1cccc(S(=O)(=O)N2C[C@@H](O)COC[C@@H]3O[C@@H](CC(=O)Nc4ccc(-c5ccccc5)cc4)CC[C@H]32)c1	.	.	.	.	.	84*
C[C@@H]1CCCCO[C@H](CN(C)S(=O)(=O)c2ccccc2)[C@@H](C)CN([C@H](C)CO)C(=O)c2cc(NC(=O)NC3CCCCC3)ccc2O1	.	.	.	.	.	0
CCNC(=O)C[C@@H]1CC[C@@H]2[C@H](COc3ccc(NC(=O)c4ccc5c(c4)OCO5)cc3C(=O)N2C)O1	.	.	.	.	.	-6
C=CC(=O)Nc1cccc(N(C)c2ccnc(Nc3ccc(N4CCN(C)CC4)cc3)n2)c1	38	84	25	26	44*	.
COC(=O)C1C2CC3c4[nH]c5cc(OC)ccc5c4CCN3CC2CC(OC(=O)CC(C)=O)C1OC (stereo not given)	-18	7	1	5	4	6
CC(C)(C)c1ccc(CC(=O)N2CCC2(C)C(=O)NCc2cccc3ccccc23)cc1 (stereo not given)	52*	8	.	28	.	11
SMILES	Peg3 prom inh	Shn3 inh set2	MITF TRPM1 inh	HIF-2a block	LMP1 NFkB inh	PAX8 inh HTS
COc1cccc(-c2ccc([C@H]3[C@@H](CO)N4CCCCN(C(=O)NC(C)C)C[C@@H]34)cc2)c1	.	.	.	.	.	1
O=C(c1ccc(COc2ccccc2Cl)o1)N1CCOCC1	4	-1	-3	-13	-8	-20
COc1ccccc1CNC(=O)Nc1nc(C(N)Cc2ccc(Cl)cc2)cs1 (stereo not given)	94*	-2	.	1	.	24
C[C@H](CO)N1C[C@H](C)[C@@H](CN(C)C)Oc2ccc(NS(=O)(=O)c3ccccc3)cc2CC1=O	.	.	.	.	.	8
Cc1cc(Cl)c(S(=O)(=O)N2CCCCCC2)cc1OCC(=O)NC1CCCCC1	8	16	17	15	8	12
C[C@@H]1CCCCO[C@@H](CN(C)C(=O)c2ccccc2)[C@@H](C)CN([C@@H](C)CO)C(=O)c2cc(NS(=O)(=O)c3cn(C)cn3)ccc2O1	.	.	.	.	.	3
CN(C)c1ccc(NC2=C(Cl)C(=O)c3ccccc3C2=O)cc1	100*	98*	102*	96*	20	34
O=C1c2ccc3c4c(ccc(c24)C(=O)N1CCCCO)C(=O)N(CCCCO)C3=O	49	37	102*	-36	12	30
O=C(c1ccc2c(c1)OCO2)N1C[C@@H]2N[C@H](C1)C2c1ccc(-c2cccnc2)cc1 (stereo not given in full)	.	.	.	.	.	2
CCOC(=O)c1cccc(NC2c3ccccc3C(=O)N2Cc2ccco2)c1 (stereo not given)	8	90*	14	6	11	35
COc1cccc(/C(O)=C/c2nc3ccc(C(=O)NCCc4ccc(Cl)cc4)cc3[nH]c2=O)c1	55*	45	45	5	4	-16
CC1CCCC(NC(=O)NC(=O)CCl)C1C (stereo not given)	51*	-1	71*	7	10	14
C[C@H]1CN([C@@H](C)CO)C(=O)Cc2cc(NC(=O)CCC(F)(F)F)ccc2O[C@@H]1CN(C)Cc1ccc2c(c1)OCO2	.	.	.	.	.	37
O=C(/C=C/c1ccc(Cl)c([N+](=O)[O-])c1)Nc1cccc(NC(=O)c2ccco2)c1	114*	10	-10	-149	7	-1
CC(C)NC(=O)N1C[C@H]2[C@@H](c3ccccc31)[C@@H](CO)N2C(=O)c1ccccc1F	.	.	.	.	.	-17
Cc1ccn2c(NC3CCCCC3)c(-c3cccc(-c4cccc(Cl)c4)c3)nc2c1	56*	12	-11	-13	-12	17
NC(c1csc(NC(=O)Nc2cccc(Cl)c2)n1)C1CCCCC1 (stereo not given)	92*	37	.	5	.	0
S=C(Nc1ccccc1)Nc1ccc(OCc2ccccc2)cc1	-37	5	-9	-27	-3	-14
Nc1cc(N)nc(SCC(=O)c2ccc3c(c2)NC(=O)CO3)n1	7	-2	5	6	44*	-3
CN(CC(=O)Nc1cccnc1)S(=O)(=O)c1ccc(Br)cc1	18	0	2	13	50*	-2
COc1cc(NC(=O)c2nccnc2N)cc(C(=O)Nc2cccc(C(F)(F)F)c2)c1	7	2	22	12	-34	76*
CCOc1ccc2nc(SCC#N)c(C#N)cc2c1	-213	19	0	-140	-32	.
Cc1ccc(-c2nc3c(c(SCC(=O)N4CCOCC4)n2)Cc2c(CO)cnc(C)c2O3)cc1	27	18	-2	12	8	22

Screening results (PubChem)
